According to the antibiotic and cytotoxicity screens of Wong et al. (2023):
About 3,300 (8.5%) of roughly 39,000 compounds were called active. The entries come from a sample that favours actives as a whole.

The molecules below were run on HepG2 (assay: cytotoxicity call (relative viability < 0.9)). Details: 10 µM.
With `Cc1noc(C)c1NC(=O)Nc1ccc2c(c1)CC(=O)N([C@H](C)CO)C[C@H](C)[C@H](CN(C)S(=O)(=O)c1cn(C)cn1)O2` the cytotoxicity call was “inactive”. With `COc1ccc(NC(=O)Nc2cccc3c2O[C@@H](CN(C)Cc2ccc(C(=O)Nc4ccccc4N)cc2)[C@@H](C)CN([C@@H](C)CO)C3=O)cc1` the cytotoxicity call was “inactive”. `C[C@H]1CN([C@@H](C)CO)C(=O)c2cc(NC(=O)CCC(F)(F)F)ccc2O[C@H]1CN(C)Cc1ccc(C(F)(F)F)cc1` was tested, and the cytotoxicity call was “inactive”. With `COc1ccc(S(=O)(=O)N(C)C[C@@H]2Oc3cc(-c4ccccc4OC)ccc3S(=O)(=O)N([C@H](C)CO)C[C@@H]2C)cc1` the cytotoxicity call was “active”. With `C[C@@H]1CCCCO[C@@H](CN(C)S(=O)(=O)c2cccs2)[C@H](C)CN([C@@H](C)CO)C(=O)c2cc(NC(=O)NC3CCCCC3)ccc2O1` the cytotoxicity call was “inactive”. For `COc1ccc(NC(=O)N2CCCCN3[C@H](CN(C)C(C)=O)[C@H](c4ccc(C#Cc5ccccc5)cc4)[C@@H]3C2)cc1`, the cytotoxicity call was “active”. For `COc1ccc(NC(=O)Nc2ccc3c(c2)CC(=O)N([C@H](C)CO)C[C@H](C)[C@@H](CN(C)Cc2ccc(Cl)c(Cl)c2)O3)cc1`, the cytotoxicity call was “inactive”. `Nc1nnc(N[C@H]2CCCCNC2=O)[nH]1` was tested, and the cytotoxicity call was “inactive”. With `NCCCCCCNC(=O)[C@H]1C[C@H]2C(=O)N[C@@H](Cc3ccccc3)C(=O)N2[C@H]1c1cccc(OCCO)c1` the cytotoxicity call was “inactive”. For `CCS(=O)(=O)N1C[C@]2(C1)CN([C@H](CO)c1[nH]c3cc(ccc3c12)OC)S(=O)(=O)c1ccc(cc1)C`, the cytotoxicity call was “inactive”. In the case of `NC(=O)N1C(=O)[C@H]2[C@H](C1=O)[C@H]1C=C(c3ccc(CO)cc3)[C@@H]2[C@@H](C2CC2)N1Cc1cc2c(cc1Br)OCO2`, the cytotoxicity call is reported as “inactive”. In the case of `CC(C)NC(=O)N(C)C[C@@H]1Oc2ccc(NC(=O)C3CCCCC3)cc2CC(=O)N([C@@H](C)CO)C[C@@H]1C`, the cytotoxicity call is reported as “inactive”. For `C[C@@H]1CN([C@H](C)CO)C(=O)Cc2cc(NC(=O)Nc3cccc4ccccc34)ccc2O[C@@H]1CN(C)Cc1ccc(Cl)c(Cl)c1`, the cytotoxicity call was “active”. With `C[C@@H]1CN([C@@H](C)CO)C(=O)c2cc(NC(=O)Nc3cccc4ccccc34)ccc2O[C@@H]1CN(C)Cc1ccc2c(c1)OCO2` the cytotoxicity call was “active”. For `c1ccc([C@@H]2CCC[C@H](c3ccccc3)S2)cc1`, the cytotoxicity call was “inactive”. `COc1ccc(NC(=O)N(C)C[C@@H]2Oc3cc(Br)ccc3S(=O)(=O)N([C@H](C)CO)C[C@H]2C)cc1` was tested, and the cytotoxicity call was “inactive”. For `CCS(=O)(=O)N1C[C@]2(C1)CN([C@@H](CO)c1c2c2ccc(cc2n1C)OC)C(=O)c1ccc(cc1)F`, the cytotoxicity call was “inactive”. With `C[C@@H]1CN([C@@H](C)CO)C(=O)Cc2cc(NC(=O)C3CC3)ccc2O[C@H]1CN(C)C(=O)NC1CCCCC1` the cytotoxicity call was “inactive”. In the case of `O=C(Nc1ccccc1)Nc1ccc(Nc2ccccc2)cc1`, the cytotoxicity call is reported as “active”. `C[C@H]1CN([C@@H](C)CO)C(=O)CCCn2nncc2CO[C@@H]1CN(C)C(=O)Nc1cccc2ccccc12` was tested, and the cytotoxicity call was “inactive”. With `CC1(C)OC2CC3C4CC(F)C5=CC(=O)C=CC5(C)C4(F)C(O)CC3(C)C2(C(=O)CO)O1` (stereo not given) the cytotoxicity call was “inactive”. `CCC(=O)n1ccc(C(=O)N2CCOCC2)n1` was tested, and the cytotoxicity call was “inactive”. With `C[C@H](CO)N1C[C@H](C)[C@@H](CN(C)Cc2ccc(C(=O)Nc3ccccc3N)cc2)Oc2c(NC(=O)c3nc4ccccc4s3)cccc2C1=O` the cytotoxicity call was “active”. For `C[C@H]1CN([C@@H](C)CO)C(=O)c2cc(NC(=O)CCC(F)(F)F)ccc2O[C@H]1CN(C)Cc1ccc(-c2ccccc2)cc1`, the cytotoxicity call was “inactive”. For `CC(C)NC(=O)Nc1cccc2c1O[C@@H](CN(C)S(=O)(=O)c1ccc(Cl)cc1)[C@@H](C)CN([C@H](C)CO)C2=O`, the cytotoxicity call was “inactive”. With `COc1ccccc1CNC(=O)C[C@@H]1CC[C@H]2[C@@H](COC[C@H](O)CN2C(=O)Nc2ccc(F)cc2)O1` the cytotoxicity call was “inactive”. With `Cc1ccc2c(=O)c3ccccc3n(CCCN)c2c1C` the cytotoxicity call was “active”. In the case of `CN(C)CC(=O)N1CC(=O)N2[C@@H](CO)[C@H](c3ccc(C#Cc4cccnc4)cc3)[C@@H]2C1`, the cytotoxicity call is reported as “inactive”. `C[C@@H]1CCCCO[C@H](CN(C)C(=O)c2ccncc2)[C@@H](C)CN([C@H](C)CO)C(=O)c2cc(NC(=O)C3CCCCC3)ccc2O1` was tested, and the cytotoxicity call was “inactive”. For `CC(C)NC(=O)Nc1ccc2c(c1)C(=O)N([C@@H](C)CO)C[C@H](C)[C@@H](CN(C)Cc1ccc(C(F)(F)F)cc1)OCCCC[C@@H](C)O2`, the cytotoxicity call was “active”. For `COc1ccc(NC(=O)N(C)C[C@H]2Oc3ccc(NS(=O)(=O)c4cn(C)cn4)cc3CC(=O)N([C@@H](C)CO)C[C@H]2C)cc1`, the cytotoxicity call was “inactive”. For `Cc1ccc(S(=O)(=O)Nc2ccc3c(c2)C(=O)N([C@H](C)CO)C[C@@H](C)[C@@H](CN(C)S(=O)(=O)c2ccccc2)O3)cc1`, the cytotoxicity call was “inactive”. `C[C@H](CO)N1C[C@H](C)[C@@H](CN(C)Cc2ccc(Cl)c(Cl)c2)Oc2c(NC(=O)Nc3ccccc3)cccc2C1=O` was tested, and the cytotoxicity call was “inactive”. For `C[C@@H]1CCCCO[C@@H](CN(C)Cc2ccc(Cl)c(Cl)c2)[C@@H](C)CN([C@@H](C)CO)C(=O)c2cc(NS(=O)(=O)c3ccc(Cl)cc3)ccc2O1`, the cytotoxicity call was “active”. In the case of `C[C@@H]1CN([C@@H](C)CO)C(=O)c2cccc(NS(=O)(=O)c3ccc(Cl)cc3)c2O[C@@H]1CN(C)C(=O)Nc1ccc(C(F)(F)F)cc1`, the cytotoxicity call is reported as “active”. For `Cn1cnc(-c2cc3nccc(Oc4ccc(NC(=S)NC(=O)Cc5ccccc5)cc4F)c3s2)c1`, the cytotoxicity call was “inactive”. `CN(C)CC#Cc1ccc([C@H]2[C@H](CO)N3C(=O)CN(C(=O)CN(C)C)C[C@@H]23)cc1` was tested, and the cytotoxicity call was “inactive”. `O=C(C=Cc1ccc(O)c(O)c1)OC1CC(O)(C(=O)O)CC(O)C1O` (stereo not given) was tested, and the cytotoxicity call was “inactive”. With `CC(=O)N1CCC2(CC1)NC(=O)NC2=O` the cytotoxicity call was “inactive”. In the case of `CO[C@@H]1CN(C)C(=O)c2ccc(NS(=O)(=O)c3ccccc3C)cc2OC[C@H](C)N(S(C)(=O)=O)C[C@H]1C`, the cytotoxicity call is reported as “inactive”. For `C[C@H]1CN([C@@H](C)CO)C(=O)Cc2cc(NS(=O)(=O)c3cccs3)ccc2O[C@@H]1CN(C)Cc1ccc(Cl)c(Cl)c1`, the cytotoxicity call was “inactive”. With `C[C@H]1CCc2[nH]c3ccccc3c2C1` the cytotoxicity call was “active”. With `C[C@@H]1CN([C@H](C)CO)C(=O)c2cccc(NC(=O)Nc3ccc(C(F)(F)F)cc3)c2O[C@H]1CN(C)CC1CCCCC1` the cytotoxicity call was “active”. For `C[C@H](CO)N1C[C@H](C)[C@H](CN(C)S(=O)(=O)c2ccc(Cl)cc2)Oc2ccc(NS(C)(=O)=O)cc2CC1=O`, the cytotoxicity call was “inactive”. For `C[C@@H]1CN([C@H](C)CO)C(=O)c2cc(C#Cc3ccccc3F)cnc2O[C@@H]1CN(C)S(=O)(=O)c1ccccc1`, the cytotoxicity call was “inactive”. In the case of `C[C@H](CO)N1C[C@H](C)[C@H](CN(C)C(=O)Nc2cccc3ccccc23)Oc2ccc(NS(=O)(=O)c3ccc(Cl)cc3)cc2CC1=O`, the cytotoxicity call is reported as “inactive”. For `COc1ccc(S(=O)(=O)Nc2ccc3c(c2)C(=O)N([C@@H](C)CO)C[C@H](C)[C@@H](CN(C)S(=O)(=O)c2ccc(Cl)cc2)OCCCC[C@H](C)O3)cc1`, the cytotoxicity call was “active”. In the case of `CN1C(=O)c2cc(NC(=O)C3CCCC3)ccc2OC[C@H]2O[C@@H](CC(=O)NCCc3ccncc3)CC[C@H]21`, the cytotoxicity call is reported as “inactive”. `O=C(N[C@@H](c1ccccc1)c1ccc2ccccc2n1)C1CCN(Cc2ccc(Cl)c(Cl)c2)CC1` was tested, and the cytotoxicity call was “inactive”. For `COc1ccc(NC(=O)Nc2ccc3c(c2)C(=O)N([C@@H](C)CO)C[C@H](C)[C@H](CN(C)Cc2ccc(Cl)c(Cl)c2)OCCCC[C@@H](C)O3)cc1`, the cytotoxicity call was “inactive”. `C[C@@H]1CN([C@@H](C)CO)C(=O)c2cc(NC(=O)Nc3cccc4ccccc34)ccc2O[C@H]1CN(C)S(=O)(=O)c1ccc(Cl)cc1` was tested, and the cytotoxicity call was “inactive”. `COc1ccc(S(=O)(=O)N(C)C[C@@H]2OCCCC[C@@H](C)Oc3ccc(NC(=O)c4ccccc4)cc3C(=O)N([C@H](C)CO)C[C@@H]2C)cc1` was tested, and the cytotoxicity call was “inactive”. `CNC(=O)C[C@H]1C[C@@H]2CN(S(=O)(=O)c3cccnc3)C[C@@H]2O1` was tested, and the cytotoxicity call was “inactive”. For `Cc1noc(C)c1S(=O)(=O)N(C)C[C@@H]1Oc2ccc(NS(=O)(=O)c3ccc(F)cc3)cc2CC(=O)N([C@H](C)CO)C[C@@H]1C`, the cytotoxicity call was “inactive”. `Cc1ccccc1S(=O)(=O)N1C[C@H](O)COC[C@@H]2O[C@@H](CC(=O)N3CCC(Cc4ccccc4)CC3)CC[C@H]21` was tested, and the cytotoxicity call was “inactive”. With `COc1ccc(NC(=O)Nc2ccc3c(c2)CC(=O)N([C@@H](C)CO)C[C@@H](C)[C@H](CN(C)C(=O)Nc2cccc4ccccc24)O3)cc1` the cytotoxicity call was “inactive”. For `C[C@@H]1CN([C@H](C)CO)C(=O)Cc2cc(NS(=O)(=O)c3ccc(F)cc3)ccc2O[C@H]1CN(C)S(=O)(=O)c1cccs1`, the cytotoxicity call was “inactive”. `Cc1ccc(S(=O)(=O)N(C)C[C@H]2Oc3ccc(NC(=O)NC(C)C)cc3CC(=O)N([C@H](C)CO)C[C@@H]2C)cc1` was tested, and the cytotoxicity call was “inactive”. `O=C(C[C@@H]1CC=CC[C@H](NC(=O)OCC2c3ccccc3-c3ccccc32)C(=O)O[C@H](c2ccccc2)CNC1=O)N[C@H](CO)Cc1ccccc1` was tested, and the cytotoxicity call was “inactive”. `O=C(Oc1cc(O)cc2c1C[C@@H](OC(=O)c1cc(O)c(O)c(O)c1)[C@@H](c1cc(O)c(O)c(O)c1)O2)c1cc(O)c(O)c(O)c1` was tested, and the cytotoxicity call was “inactive”. `C[C@@H]1CCCCO[C@H](CN(C)Cc2ccc(C(F)(F)F)cc2)[C@H](C)CN([C@H](C)CO)C(=O)c2cc(NC(=O)CCCN(C)C)ccc2O1` was tested, and the cytotoxicity call was “inactive”. In the case of `O=C(C[C@H]1C[C@H]2c3cc(NC(=O)c4ccc5c(c4)OCO5)ccc3O[C@H]2[C@H](CO)O1)NCCN1CCCCC1`, the cytotoxicity call is reported as “inactive”. `CCC=CCC1=C(C)CCC1=O` was tested, and the cytotoxicity call was “inactive”. In the case of `C=CCCC(=O)N(C)[C@H](C)[C@@H](OC(=O)[C@@H]1[C@@H]2C=C[C@]3(O2)[C@H](CN(CC=C)Cc2ccccc2)N(C(C)(C)C)C(=O)[C@@H]13)c1ccccc1`, the cytotoxicity call is reported as “inactive”. For `C[C@@H]1CCCCO[C@H](CN(C)C(=O)NC2CCCCC2)[C@H](C)CN([C@H](C)CO)C(=O)c2cc(NC(=O)Nc3cccc4ccccc34)ccc2O1`, the cytotoxicity call was “inactive”.
